Bioassay records: PubChem, Center for Chemical Genomics, University of Michigan
An excerpt weighted towards active compounds, which were near 0.93% of everything screened.
CDC25B CDK2 inh: human CDC25B-CDK2/CyclinA binding inhibition; hit rate 0.72% among 94,000; HTRF CDC25B-CDK2/CyclinA binding, anti-His/anti-Flag; hits give high values; z-score (no concentration beside the values); in the data active = z-score above about 3.2
TAR Tat displ: HIV-1 TAR-Tat binding disruption; HIV-1 TAR RNA, Tat peptide displacement FRET; hits give high values; z-score (no concentration beside the values); hit rate 0.6% among 100,000; AID 1259389; active = z-score of 3 or more in at least 2 runs
The depositor's hits bear a star; nt = no result given.

SMILES	CDC25B CDK2 inh	TAR Tat displ
COCCn1c(C)cc(C(=O)C(=O)Nc2nnc(-c3cccs3)s2)c1C	-2.33	2.85
Cc1c(C(=O)O)sc2ncnc(NC3CC3)c12	nt	0.22
Clc1ccccc1CSc1nnc(-c2cccs2)o1	-0.83	nt
O=C(O)CS(=O)(=O)Cc1cccc(F)c1	nt	0.36
COc1cccc(Nc2cc(N3CCOCC3)c3noc4c3c2C(=O)c2ccccc2-4)c1	-2.11	1.44
Cc1ccccc1CSc1nc(=O)n(C2CCCC2)c2c1CCC2	-0.45	1.18
Cc1ccc(C(=O)c2oc3ccccc3c2NC(=O)c2snnc2C)cc1	-1.13	0.67
O=C(Nc1ccc2nc(SCC(=O)N3CCOCC3)sc2c1)c1ccco1	2.49	-0.37
Cc1c(C(=O)O)sc2ncnc(NCc3ccco3)c12	nt	1.55
CC1=NN(c2nc(-c3ccc(Cl)cc3)cs2)C(=O)/C1=C\c1ccc2c(c1)OCO2	6.93*	nt
Cn1c2c(c(=O)n(C)c1=O)CN(CC1CCN(Cc3ccc(Cl)cc3)CC1)CN2	-2.3	-0.85
Cc1ccc(S(=O)(=O)c2c[nH]c3ccc(Cl)cc3c2=O)cc1F	-6.37	0.94
CNC(=O)c1cc2c(oc1=O)CC(C)(C)CC2=O	0.76	0.55
COc1ccc2ccccc2c1C1CC(=O)N2CN(Cc3ccco3)CSC2=C1C#N (configuration not stated)	5.81*	0.91
Cn1c2c(c(=O)[nH]c1=O)C(c1ccccc1)C1=C(N2)c2ccccc2C1=O (configuration not stated)	-2.62	-17.6
O=c1c(O)c(-c2ccccc2)oc2cc(O)cc(O)c12	nt	1.14
O=C(Nc1ccc2c(c1)OCO2)C1CC(c2ccccc2F)=NO1 (configuration not stated)	-1.32	0.81
CN(C)c1ccc(C(=O)NCCCCCC(=O)NO)cc1	nt	10.2*
CC(=O)N1N=C(c2cc(C3CC3)nc3ccccc23)OC1c1ccc2c(c1)OCO2 (configuration not stated)	nt	4.39*
COc1cccc(C=Nc2ccccc2SCCC#N)c1O	6.92*	nt
CC1CN(C)C(C)C(/C=C(/C#N)C(N)=S)C1=O (configuration not stated)	7.89*	nt
COC(=O)c1[nH]c2sc3c(c2c1NC(C)=O)CCCC3	4.71	-0.25
COc1ccc(-c2cc3c4c(C)n(Cc5ccc6c(c5)OCO6)c(C)c4c(C)nn3c2)cc1	-1.71	-0.06
O=c1cc(CSc2nc3ccccc3[nH]2)nc2sc(-c3ccco3)nn12	-0.16	14.9*
CCn1cc(C2=NOC(C(=O)Nc3ccc(F)cc3F)C2)c(C)n1 (configuration not stated)	-0.64	-0.2
SMILES	CDC25B CDK2 inh	TAR Tat displ
Cc1cc(=S)n(-c2ccccc2)[nH]1	-5.22	nt
Cn1c(CSC2CN(C(c3ccccc3)c3ccccc3)C2)n[nH]c1=S	13.3*	nt
Cc1ccc(S(=O)(=O)c2c(N)n(CCO)c3nc4ccccc4nc23)cc1	18.3*	nt
CC(=O)N1N=C(CSc2nnc(-c3ccccc3)n2-c2ccccc2)OC1c1ccc(C)o1 (configuration not stated)	nt	0.39
CC(=O)Nc1ccc2c(c1)nc1n2CCN(C(C)C)C1	-0.16	-7.6
Cn1c(=O)c2c(c3ccccc31)OC(=O)CC2c1ccccc1 (configuration not stated)	-0.44	-0.31
O=C(O)c1cc(-c2ccco2)nc2ccccc12	nt	23.9*
Oc1ccccc1Nc1nc(NCc2ccco2)c2ccccc2n1	-1.23	8.74
O=C(O)c1ccccc1C(=O)Nc1ccc2c(c1)C(=O)c1ccccc1C2=O	7.78*	nt
O=C(CSc1ccsc1[N+](=O)[O-])Nc1ccc(Br)cc1F	3.65	13.2*
Cc1ccc(-c2nc(SCc3cc(=O)c4cccc(Cl)c4[nH]3)n[nH]2)cc1	nt	0.33
CC(C)=CCC/C(C)=C/CC/C(C)=C/CO	nt	0.89
CCN1CCN(C(=O)c2c(C)oc3ncnc(N4CCCCC4)c23)CC1	nt	-0.83
COc1ccc(NC(=O)C(C)Sc2nnc(Cc3c(C)nc4ccccn4c3=O)n2C)cc1 (configuration not stated)	16*	-0.14
CN1CCN(c2cc(Nc3ccc(N(C)C)cc3)c3c4c(onc24)-c2ccccc2C3=O)CC1	-0.4	-1.16
COc1cccc(C2CC(=O)N3CN(c4ccc(N(C)C)cc4)CSC3=C2C#N)c1 (configuration not stated)	7.17*	-1.3
CC(=O)N1CCOc2ccc(S(=O)(=O)N3CCC(C(=O)N4CCc5ccccc54)CC3)cc21	nt	2.02
Cc1c(C(=O)NCCCN2CCC(C)CC2)sc2nc3n(c(=O)c12)CCCC3	nt	1.77
CC(=C/C(=O)O)/C(=C\c1cccnc1)C(=O)O	-1.3	nt
O=C(O)CSCC(=O)Nc1cc(C(F)(F)F)cc(C(F)(F)F)c1	8.45*	nt
Clc1cccc(CSc2ncc3ccccn23)c1	nt	-2.91
COc1ccc2nc(Nc3sc4c(c3C(N)=O)CCCC4)sc2c1	4.27*	-1.26
